Sampled rows, rich in hits. Any-hit rate of the full collection: about 18%.
GCN5L2 inh = inhibitors of human GCN5L2 histone acetyltransferase; Q92830; GCN5L2 HAT assay, ThioGlo1 CoA-SH fluorescence; Potency, µM (titrated, usually from 58.9 µM), inactives show top-dose activity change, negative = inhibition, usual class: inhibitors; 390,000 compounds, 0.21% hits
Target sequence (Q92830 whole entry, looked up): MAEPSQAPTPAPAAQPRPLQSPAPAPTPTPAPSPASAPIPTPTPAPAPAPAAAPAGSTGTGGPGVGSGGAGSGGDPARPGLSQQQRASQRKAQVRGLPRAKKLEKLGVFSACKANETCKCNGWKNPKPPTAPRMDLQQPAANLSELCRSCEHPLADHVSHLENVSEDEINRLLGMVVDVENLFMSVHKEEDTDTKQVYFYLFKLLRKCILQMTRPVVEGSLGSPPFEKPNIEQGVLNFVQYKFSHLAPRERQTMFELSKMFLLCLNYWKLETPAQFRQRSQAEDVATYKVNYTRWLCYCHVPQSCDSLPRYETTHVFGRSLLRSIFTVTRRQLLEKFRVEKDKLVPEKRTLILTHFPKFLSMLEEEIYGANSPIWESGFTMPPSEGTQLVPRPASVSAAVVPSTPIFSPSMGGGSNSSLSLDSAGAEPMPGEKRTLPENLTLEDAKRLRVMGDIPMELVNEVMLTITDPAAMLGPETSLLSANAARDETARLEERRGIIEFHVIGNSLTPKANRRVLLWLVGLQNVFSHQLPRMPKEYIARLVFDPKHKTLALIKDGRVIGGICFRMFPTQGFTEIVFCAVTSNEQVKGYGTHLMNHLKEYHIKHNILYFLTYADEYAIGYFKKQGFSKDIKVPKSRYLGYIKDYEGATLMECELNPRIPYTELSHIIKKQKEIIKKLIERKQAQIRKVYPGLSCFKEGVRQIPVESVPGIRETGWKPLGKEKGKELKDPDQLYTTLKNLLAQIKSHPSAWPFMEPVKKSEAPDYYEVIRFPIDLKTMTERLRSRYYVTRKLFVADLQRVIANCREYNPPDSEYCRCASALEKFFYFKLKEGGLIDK
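qHTS, 1536-well. 20nM enzyme, pH 7.5 HEPES/EDTA/Tween-20 buffer; 15 min compound preinc., RT. Start: 75uM H3(1-25), 70uM AcCoA, 50uM ThioGlo1. Read Ex340/Em540 at t=0 (autofluorescence flag) and t=20 min.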
DT40 TDP1 CPT = growth inhibition of DT40 Tdp1-/-;hTDP1 cells with camptothecin (screen for TDP1 inhibitors); 420,000 compounds, 12% hits; Potency, µM (doses to about 46.2 µM), for the others: at the top dose activity change, negative = growth inhibition, actives largely listed as inhibitors; chicken DT40 Tdp1-/-;hTDP1 cells + 20 nM CPT, ATP luminescence, 48 h; also: nearly all actives have a fitted effect of over 55% in size
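Chicken DT40 Tdp1-/- cells stably complemented with human TDP1 were seeded at 400 cells/well in medium containing 20 nM camptothecin, exposed to pin-transferred compounds, and grown at 37 °C for at least 48 hr. Viability was read as ATP luminescence.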
VDR inhibitor = vitamin D3 receptor (human) inhibition | VDR-SRC2-3 peptide fluorescence polarization, 2 h | P11473 | Potency, µM, for inactives: max response, negative = inhibition, most hits filed as inhibitors | 400,000 compounds, 0.93% hits
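Reagent solutions, kept cold and dark, are dispensed first; compounds are then pinned in at 23 nl, plates briefly spun, and incubated 2 h at ambient temperature. Inhibition of VDR–SRC2-3 peptide binding is read by fluorescence polarization.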
PLK1 PBD inh = inhibitors of human PLK1 polo-box domain binding | P53350 | Plk1 PBD binding of FITC phosphopeptide, fluorescence polarization | Potency, µM, inactives show max response, negative = inhibition, most hits filed as inhibitors | 360,000 compounds, 2.8% hits; also: series mostly up to about 57 µM; nearly all actives have a fitted effect of over 65% in size
TDP1 block = inhibitors of human tyrosyl-DNA phosphodiesterase TDP1; Q9NUW8; Potency, µM (series often up to 130 µM), without a hit: at the top dose activity change, negative = inhibition, hits mostly inhibitors; 350,000 compounds, 0.28% hits; recombinant TDP1, AlphaScreen DNA substrate cleavage; also: nearly all actives have a fitted effect of over 40% in size
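Here, a 5' biotin and 3' phosphotyrosine-FITC DNA oligonucleotide reports Tdp1 activity: intact substrate bridges AlphaScreen beads, while cleavage leaves a 3' phosphate and drops signal. All incubations at room temperature.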
DT40 TDP1 no CPT = qHTS for Inhibitors of human tyrosyl-DNA phosphodiesterase 1 (TDP1): qHTS in cells in absence of CPT | 420,000 compounds, 15% hits | Potency, µM (doses to about 46.2 µM), inactives show at the highest dose activity change, negative = growth inhibition, actives largely listed as inhibitors | AID 686978, 2013 | DT40 Tdp1-/- hTDP1 cells, no CPT, ATP luminescence, 48 h; also: nearly all actives have a fitted effect of over 55% in size
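Seeded 400 DT40-hTDP1 cells/well (vehicle DMSO, no 20 nM CPT); pinned compounds; ≥48 hr at 37 °C; CellTiter-Glo luminescence as viability measure.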
Starred values were filed as active, the others as inactive; ? = inconclusive; · = no result given; ! = not active in a repeat; [ ] = another dose, or the depositor's remark. Calls follow the shape of the dose curve; as a rule, active = well fitted curve in the direction sought with a large enough effect; inconclusive = small, poorly fitted or top-dose-only effect, or another doubt; inactive = no such curve, though single readings can be large; an effect the other way counts as inactive or inconclusive. % is scaled to controls: 0 for no effect and ±100 for the full control effect; potency is read from the fitted curve at half-maximal effect.

SMILES | GCN5L2 inh | DT40 TDP1 CPT | VDR inhibitor | PLK1 PBD inh | TDP1 block | DT40 TDP1 no CPT
COc1ccc2oc(C(=O)N3CCN(C(c4ccccc4)c4ccccc4)CC3)c(C)c2c1 | -9.6% | ? | 4.9% | -8.8% | 0.1% | 18.4µM*
CCC(C)c1ccc2oc(-c3ccc(NC(=O)Cn4cnc5c(=O)n(C)c(=O)n(C)c54)cc3)nc2c1 (centres undefined) | 2.0% | 20.6µM* | 3.7% | -21.0% | 4.1% | 14.6µM*
N#Cc1c(N)nc(Sc2ccc(Cl)cc2)c(C#N)c1-c1ccccc1Cl | ? | 16.4µM* | -8.6% | 4.8% | 2.7% | 14.6µM*
CSCCC1NC2(C(=O)Nc3c(C)cc(Cl)cc32)[C@@H]2C(=O)N(C3CCCC3)C(=O)[C@H]12 (some centres undefined) | -7.5% | ? | -6.0% | -2.4% | 2.0% | 20.6µM*
CN(C)c1ccc(P(=O)(COc2ccc([N+](=O)[O-])cc2)c2ccc(N(C)C)cc2)cc1 | -4.9% | ? | 5.1% | -7.4% | 5.0% | 20.6µM*
O=C(NCc1nc2ccccc2[nH]1)C1=C[C@@H](c2ccccc2)C[C@@H](OCc2ccc(CO)cc2)O1 | 4.2% | ? | -6.1% | -8.7% | 6.4% | ?
Cc1nc(N)[nH]c(=O)c1CCCNc1ccc(CCCCC2(CCl)OCCO2)cc1 | · | 18.4µM* | -0.7% | -0.1% | · | ?
CCCCCCCC(=O)Nc1cc(C(=O)NCCC)ccc1N1CCC2(CC1)CC(c1ccccc1)=NO2 | -3.7% | ? | 14.2% | -3.6% | · | 11.6µM*
CCc1ccc(NC(=O)CSc2nc3c(sc4ccccc43)c(=O)n2CCN(CC)CC)cc1 | -14.6% | 14.6µM* | 18.1% | · | 5.4% | 9.2µM*
COc1ccc([N+](=O)[O-])cc1NC(=O)C(C)Sc1nc(-c2ccccc2)cs1 (centres undefined) | -8.5% | 18.4µM* | -6.5% | -14.6% | 5.4% | ?
CCN(CC)C(=O)c1cccc(NC(=O)c2cc(-c3ccccn3)nc3ccccc23)c1 | -2.5% | ? | 9.1% | 0.4% | 3.1% | 16.4µM*
COc1cccc(C(=O)Oc2c(Sc3ccc(C)cc3)c(C)nn2C(C)(C)C)c1OC | -0.8% | 16.4µM* | -12.6% | · | -2.9% | 23.1µM*
CCN(CC)CCCN(Cc1cc2cc3c(cc2[nH]c1=O)OCO3)C(=S)NC | 2.5% | 19.8% | 4.8% | -0.9% | 2.4% | -1.1%
Cc1ccc(C(=O)N2CCCC2(C)C(=O)NCC(C)C)cc1F (centres undefined) | · | -8.3% | · | -1.3% | · | -14.7%
Cn1c(=O)n(CC(=O)N2CCN(c3nnc(-c4ccccc4)c4ccccc34)CC2)c2ccccc21 | -6.4% | ? | -5.0% | -8.7% | 5.2% | ?
Cc1ccc(NC(=O)C(Cc2ccccc2)NS(=O)(=O)c2ccc3c(c2)c(=O)n(C)c(=O)n3C)cc1 (centres undefined) | -0.3% | 16.4µM* | 0.3% | · | 3.5% | ?
C[C@H](CO)N1C[C@H](C)[C@@H](CN(C)S(=O)(=O)c2ccccc2)Oc2c(NC(=O)C3CC3)cccc2C1=O | · | -0.7% | -1.1% | 4.6% | · | 0.3%
Cc1cc(Br)ccc1NC(=O)CNC(=O)CNc1cccc([N+](=O)[O-])c1 | -0.8% | 20.6µM* | -15.1% | -2.9% | 0.8% | ?
OC(CNCc1ccccc1)(c1ccccc1)c1ccccc1 | -8.3% | -24.1% | -16.0% | ? | · | ?
CC(=O)c1ccccc1NC(=O)c1cc(S(=O)(=O)N2CCOCC2)ccc1N1CCCC1 | 1.5% | ? | ? | -7.5% | 2.1% | 20.6µM*
CC(=O)N1CCC(=NNC(=O)CSc2cc(C)c(Br)cc2C)CC1 | -1.4% | -20.1% | -3.6% | -6.2% | -3.2% | -25.5%
CCCCCCN(CCCCCC)C(=O)Cc1c(-c2ccc(Cl)cc2)[nH]c2ccc(Cl)cc12 | -1.6% | ? | -28.1% | · | 11.0% | ?
COc1ccc(C2=NN(C(=O)c3cccs3)C(c3ccccc3O)C2)cc1 (centres undefined) | 0.3% | ? | -2.8% | -11.0% | 0.0% | ?
CCN1CCN(c2ccc(S(=O)(=O)N3CCOCC3)cc2NC(=O)c2cc(Cl)nc3ccccc23)CC1 | -6.2% | ? | 7.5% | -1.5% | -2.2% | 16.4µM*
CC(OC(=O)c1cc2sccc2n1C)C(=O)NCCc1ccccc1 (centres undefined) | -3.4% | 14.6µM* | -2.2% | 5.6% | -1.0% | 17.8µM*
SMILES | GCN5L2 inh | DT40 TDP1 CPT | VDR inhibitor | PLK1 PBD inh | TDP1 block | DT40 TDP1 no CPT
COc1ccc(NC(=O)N(C)[C@H]2C[C@H]3c4[nH]c5ccc(-c6ccc(OC)cc6)cc5c4CCN3C(=O)[C@H]2[C@H](C)O)cc1 | · | 18.4µM* | · | -3.6% | · | 13µM*
CCOc1ccccc1NC(=O)CCS(=O)(=O)c1ccc2c(c1)CCN2C(C)=O | -5.8% | ? | -5.1% | 21.2µM* | 1.1% | -18.6%
CNCc1cc(Br)c(OCC(=O)Nc2ccccc2OC)c(OC)c1 | 3.0% | -3.0% | 5.1% | -0.6% | 2.7% | ?
CCOC(=O)c1c(-c2ccccc2)csc1NC(=O)C(C)NCCCN1CCOCC1 (centres undefined) | -15.4% | ? | 2.0% | -4.0% | -6.3% | ?
Cc1ccc(/C=N/NC(=O)c2cccs2)cc1[N+](=O)[O-] | -3.7% | 11.6µM* | -9.8% | -4.4% | 3.0% | 16.4µM*
Cc1cccc(NC(=O)CNC(=O)CSc2nnc(C(F)(F)F)n2C)c1C | -1.0% | -9.4% | 6.9% | -3.6% | 0.3% | 1.4%
Cc1cccc(NC(=O)CSc2nc(C)cc(C)c2C(=O)Nc2ccc(Cl)cc2)c1 | -4.9% | ? | 15.3% | · | 3.6% | ?
COc1cccc(-n2c(=O)c3cc(OC)c(OC)cc3n(CC(=O)Nc3ccc(F)cc3)c2=O)c1 | -15.1% | ? | -11.0% | · | 0.0%[12.3 µM] | -13.0%
CCCCOc1ccc(C(=O)NCC(=O)NCC(=O)OCC)cc1 | -2.7% | 16.4µM* | 3.0% | 1.9% | 5.5% | ?
CC(=O)Nc1cccc(NC(=O)c2ccc(C(=O)Nc3cccc(NC(C)=O)c3)nc2)c1 | -5.5% | 0.9% | -12.8% | -10.1% | -7.6% | -24.8%
COc1cc(NC(=O)N2CCC(CN3CCc4ccccc4C3)CC2)cc(OC)c1 | 0.6% | -28.5% | 6.0% | · | -2.5% | -26.5%
Cc1ccc(Nc2nc(C)cc(C)c2C#N)c(C)c1 | · | ? | · | -2.0% | · | -6.0%
C/C(=N/NC(=O)c1ccccn1)c1ccncc1 | 4.2% | -5.6% | -17.3% | -8.6% | · | -5.3%
O=C(Nc1ccc(OC(F)(F)F)cc1)NC1COc2ccccc2C1 (centres undefined) | 0.4% | -22.6% | 1.8% | · | 2.7% | -23.2%
O[C@@H]1CN(Cc2cccs2)[C@@H](c2ccccc2)C[C@H]1n1cc(-c2ccc(F)cc2)nn1 | · | ? | · | -18.6% | · | ?
Cc1ccc(-c2cc(C(=O)Nc3cccc(S(=O)(=O)N(C)C)c3)c3ccccc3n2)o1 | -17.1% | ? | 2.9% | -27.7% | 12.9% | 16.4µM*
CCc1ccc(/C=N/n2c(C)cc(C)c(C#N)c2=O)cc1 | -5.9% | -3.4% | -13.4% | -3.5% | 1.2% | -24.2%
Cc1nn(Cc2ccc(Cl)cc2)c(C)c1NC(=O)CCCn1nc([N+](=O)[O-])c(Cl)c1C | 0.4% | 14.6µM* | 2.7% | -14.1% | 0.0% | ?
COc1ccc([C@H]2C[C@@H](O)C[C@@H](CCn3cc(-c4ccccc4)nn3)O2)cc1 | · | -20.7% | · | 6.5% | · | -17.8%
